The values that follow come from PubChem BioAssay (NCATS).

Inconclusive results are not listed. A call without a number means that no potency is given here. Activity calls are given as the source filed them. Calls follow the shape of the dose curve; as a rule, active = well fitted curve in the direction sought with a large enough effect; inconclusive = small, poorly fitted or top-dose-only effect, or another doubt; inactive = no such curve, though single readings can be large; an effect the other way counts as inactive or inconclusive.

Test [1] concerns the target Aldehyde dehydrogenase, mitochondrial (Homo sapiens) (UniProt P05091). In words: qHTS for Inhibitors of the Aldehyde Dehydrogenase Family (ALDH2) Primary screen (AID 2061308). Also: nearly all actives have a fitted effect of over 55% in size. The conditions noted are these: ALDH2 enzyme inhibition qHTS, 1536-well; series mostly up to 56 µM. In general terms: Quantitative high-throughput screening tests each substance at several concentrations.

Test [2] has as its target Retinaldehyde dehydrogenase 3 (Homo sapiens) (UniProt P47895). In words: qHTS for Inhibitors of the Aldehyde Dehydrogenase Family (ALDH1A3) Primary screen (AID 2061315). The conditions noted are these: ALDH inhibition qHTS; series mostly up to 56 µM.

`COc1ccc(CN(Cc2ccccc2)S(=O)(=O)c2ccccc2)cc1COc1ccc(NC(C)=O)cc1`: the Potency result in test [1] and in test [2] was “inactive” throughout.

With `COc1ccccc1C(=O)OCC#CCSc1nnc(-c2cccc3ccccc23)o1`, the Potency result in test [1] and in test [2] was “inactive” in each case.

Turning to `Cc1ccc(N2C(=O)c3ccccc3C2=O)c(C)c1`, the Potency entry in test [1] and in test [2] was “inactive” throughout.

For the compound `O=S(=O)(Nc1nccs1)c1ccc(NCc2cc(F)ccc2O)cc1`, the Potency entry in test [1] and in test [2] was “inactive” each time.

Turning to `O=C(Nc1ccc(-c2ccccc2)nc1)c1cccs1`, the Potency entry in test [1] and in test [2] was “inactive” each time.

For the compound `O=C(NC1CCCc2c1cnn2-c1ccc(F)cc1F)C1CC1` (stereo not given), the Potency result in test [1] and in test [2] was “inactive” each time.

As for `Cc1cc(-c2ccccc2)n2ncc(C(=O)Nc3ccc(Cl)c(Cl)c3)c2n1`, the Potency entry in test [1] and in test [2] was “inactive” each time.

With `COc1ccc2oc(NC3=NC(c4[nH]ncc4Cl)C4=C(CCCC4=O)N3)nc2c1` (stereo not given), the Potency entry in test [1] and in test [2] was “inactive” throughout.

Turning to `O=[S+]([O-])(Nc1ccccc1)c1ccc(NCc2cccc(C(F)(F)F)c2F)cc1`, the Potency entry in test [1] and in test [2] was “inactive” in each case.

Consider `CCOc1ccc(C(C)CNC(=O)c2cc3sccc3n2Cc2ccccc2)cc1OCC` (stereo not given), for which the Potency result in test [1] and in test [2] was “inactive” in each case.

For `Cc1ccnc(NC(=S)N2CCN(c3cccc(N(C)C)c3)CC2)c1`, the Potency entry in test [1] and in test [2] was “inactive” in each case.

`CS(=O)(=O)c1ccc(C(=O)OCC(=O)N2CCN(CCC3CCCCC3)CC2)cc1[N+](=O)[O-]`: the Potency entry in test [1] and in test [2] was “inactive” each time.

In the case of `CC1(C)C[C@@H]2C[C@@](C)(CN2S(=O)(=O)c2ccc(C(=O)Nc3ccc(Cl)c(S(=O)(=O)N4CCOCC4)c3)cc2)C1`, the Potency result in test [1] and in test [2] was “inactive” each time.

Regarding `O=c1[nH]c2ccc(S(=O)(=O)N3CCN(S(=O)(=O)c4c(F)cccc4F)CC3)cc2[nH]c1=O`, the Potency entry in test [1] and in test [2] was “inactive” in each case.

With `Cc1cc(C)c(C)c(S(=O)(=O)N2CCN(S(=O)(=O)c3ccc4c(c3)OCCO4)CC2)c1C`, the Potency result in test [1] and in test [2] was “inactive” throughout.

In the case of `Cc1cc(C)n2ncc(C(=O)Nc3ccc(C)c(C)c3)c2n1`, the Potency result in test [1] and in test [2] was “inactive” each time.

Regarding `O=C(Nc1ccc(-c2ccncc2)nc1)c1cccs1`, the Potency entry in test [1] and in test [2] was “inactive” throughout.

For the compound `CCC(=O)NC(c1cccs1)c1cc(Br)c2cccnc2c1O` (stereo not given), the Potency entry in test [1] and in test [2] was “inactive” each time.

Regarding `O=C(CNC(=O)C1CCCCC1)OC(C(=O)c1ccccc1)c1ccccc1` (stereo not given), the Potency entry in test [1] and in test [2] was “inactive” throughout.

For `CC(=O)Nc1ccc(C(=O)Nc2ccc(-c3nc4ccccc4[nH]3)cc2)cc1`, the Potency entry in test [1] and in test [2] was “inactive” in each case.

On to `Cn1ncc(Cl)c1C1N=C(Nc2nc3ccccc3o2)NC2=C1C(=O)CCC2` (stereo not given), for which the Potency entry in test [1] and in test [2] was “inactive” throughout.

Turning to `O=C1NC(=O)/C(=C/c2cccn2-c2ccc(P(=O)(O)O)cc2)N1`, the Potency entry in test [1] and in test [2] was “inactive” each time.

On to `CCCCNc1nc(C)nc2c1nc(-c1ccccc1)n2CCCN1CCCCC1C` (stereo not given), for which the Potency entry in test [1] and in test [2] was “inactive” throughout.

Regarding `CCCCCC1CCC(C(=O)Nc2ccc(S(=O)(=O)Nc3nccs3)cc2)CC1` (stereo not given), the Potency result in test [1] and in test [2] was “inactive” each time.

Turning to `CC(C)(C)NS(=O)(=O)c1cccc(-c2nnc(SCC(=O)Nc3ccc(C(=O)O)cc3)n2-c2ccc(F)cc2)c1`, the Potency entry in test [1] and in test [2] was “inactive” throughout.

On to `CCOc1ccc(CCNC(=O)c2ccc(C3(C(F)(F)F)N=N3)cc2)cc1OCC`, for which the Potency entry in test [1] and in test [2] was “inactive” each time.

On to `Fc1cccc(CNc2ncnc3ccc(-c4cccc(Cl)c4)cc23)c1`, for which the Potency entry in test [1] and in test [2] was “inactive” each time.

For the compound `COC(=O)[C@@H]1C2CC3c4[nH]c5ccccc5c4CCN3CC2CC[C@@H]1O` (stereo not given in full), the Potency entry in test [1] and in test [2] was “inactive” throughout.

With `O=C(CSc1nnc(-c2cccc([S+](=O)([O-])N3CCCC3)c2)n1-c1ccccc1)Nc1cccc(F)c1`, the Potency entry in test [1] and in test [2] was “inactive” in each case.

Regarding `Cc1nc(N2CCOCC2)c2nc(-c3ccccc3)n(CCN(C)C)c2n1`, the Potency result in test [1] and in test [2] was “inactive” throughout.

With `CCC1C(=O)N(C)c2cnc(Nc3ccc(C(=O)NC4CCN(C)CC4)cc3OC)nc2N1C1CCCC1` (stereo not given), the Potency entry in test [1] and in test [2] was “inactive” in each case.

For `CCOC(=O)c1ccoc1-c1ccc2ncnc(NCc3ccc(C)o3)c2c1`, the Potency result in test [1] and in test [2] was “inactive” in each case.

Turning to `N[C@@H](Cc1ccccc1)C(=O)Nc1ccc(Cl)cc1C(=O)c1ccc[nH]1`, the Potency entry in test [1] and in test [2] was “inactive” in each case.

Turning to `O=C(Cc1ccc(Cl)c(Cl)c1)Nc1ccc(S(=O)(=O)Nc2ccccc2)cc1`, the Potency entry in test [1] and in test [2] was “inactive” in each case.

Regarding `NC(N)=NCCC[C@H](NC(=O)CNC(=O)c1ccccc1)C(=O)Nc1cc(C(F)(F)F)ccc1Cl`, the Potency result in test [1] and in test [2] was “inactive” in each case.

As for `Cc1cc2c(s1)c1cnn(Cc3c(F)ccc(C)c3Cl)c(=O)c1n2C`, the Potency entry in test [1] and in test [2] was “inactive” throughout.

Consider `Fc1cc(Nc2nc(-c3ccncc3)nc3ccccc23)ccc1-c1ccc(F)c(F)c1F`, for which the Potency result in test [1] and in test [2] was “inactive” throughout.

For `Cc1cc(C)nc(NC(=S)N2CCN(c3nc(C)cnc3C)CC2)c1`, the Potency entry in test [1] and in test [2] was “inactive” in each case.

As to `Cn1nnnc1Sc1ncnc2scc(-c3cccc(C#N)c3)c12`, the Potency entry in test [1] and in test [2] was “inactive” in each case.

On to `Cc1cc(C)n2ncc(C(=O)Nc3ccc4c(c3)CCC4)c2n1`, for which the Potency result in test [1] and in test [2] was “inactive” throughout.
